14 compounds from PubChem BioAssay can be followed below.

Assay [1] can be described thus: inhibitors of TNFa-induced NFkB p65 translocation, primary screen, imaging, HUVEC, MLSMR starter and 10KST1 sets (AID 438;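 active = inhibition above 20% together with a positive visual image hit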;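 note: compound added about 3h40 before a 20 min TNFalpha stimulation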;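 for inhibition: signal is the nuclear over cytoplasmic p65 intensity ratio per well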). Particulars: HUVEC TNFa-induced p65 nuclear translocation; cell count: measured here: nuclei count (cytotoxicity indicator), at 2.08 µM; inhibition: at 2 µM, stronger effect = higher value, 0% TNFa-plus-vehicle, 100% no-TNFa wells.
A short description of assay [2]: reduction of polyQ htt aggregates in cells – imaging, exon1htt(103Q)mCFP cells, high-content imaging, primary screen (AID 483;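 active = visual image review flags a hit and inhibition of aggregation exceeds 20%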;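 note: compound exposure lasted 3 days before fixation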;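 for nuclei count: percent of the per-plate median nuclei count of sample wells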). Particulars: exon1htt(103Q)mCFP cell line, aggregate imaging, at 2 µM; inhibition of aggregation: stronger effect = higher value; nuclei count: measured here: cell count, toxicity.
Assay [3] can be described thus: endothelial E-selectin expression blockers – imaging, HUVEC, immunofluorescence, MLSMR starter and 10KST1 sets, primary screen (AID 487;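 active = visually confirmed hit in the image check and inhibition above 20%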;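 for inhibition: signal is fraction of cell area covered by stained E-selectin grains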;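 for nuclei count: 100% = median nuclei count of all wells on the same plate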). Conditions: HUVEC TNFalpha-induced E-selectin immunofluorescence imaging, at 2 µM; inhibition: stronger effect = higher value; nuclei count: measured here: cell number, toxicity.
Assay [4] concerns the target Voltage-gated potassium channel subunit beta-2 (Rattus norvegicus) (UniProt P62483). Kind of assay: inhibitors of rat Kvbeta2 reductase activity – biochemical, NADPH fluorescence, primary screen (AID 622;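 active = fluorescence slope higher than the sample average by over 3 SD, cut at about -0.22 in these data, passing the limit was not always enough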;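 note: slope of raw intensity against log time taken from 70 to 1610 s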). Particulars: recombinant KvBeta, 4-cyanobenzaldehyde reduction, at 10 µM, stronger effect = higher value.
The target is the same in assay [5]. Kind of assay: enhancers of rat Kvbeta2 NADPH turnover – biochemical, NADPH fluorescence, primary screen (AID 623;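 active = NADPH fluorescence slope more negative than the mean of all samples by about 3 SD, 99.7% confidence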;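 note: fluorescence intensity change per second fitted from 20 to 320 s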). Particulars: Recombinant KvBeta, NADPH fluorescence decrease slope, 10 min; at 10 µM; stronger effect = lower value.
The target of assay [6] is Alpha-2C adrenergic receptor (Homo sapiens) (UniProt P18825). Description: compounds altering alpha2C-coupled GIRK flux – cell-based, HEK293 alpha2C/GIRK1/2, thallium flux, primary screen (AID 624).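 Note: slope of fluorescence ratio to pre-addition baseline per second over 15 to 24 s.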 Conditions: thallium flux BTC fluorescence, at 10 µM, actives lie on both sides.
Alpha-2C adrenergic receptor (Homo sapiens), sequence (P18825 whole entry, looked up): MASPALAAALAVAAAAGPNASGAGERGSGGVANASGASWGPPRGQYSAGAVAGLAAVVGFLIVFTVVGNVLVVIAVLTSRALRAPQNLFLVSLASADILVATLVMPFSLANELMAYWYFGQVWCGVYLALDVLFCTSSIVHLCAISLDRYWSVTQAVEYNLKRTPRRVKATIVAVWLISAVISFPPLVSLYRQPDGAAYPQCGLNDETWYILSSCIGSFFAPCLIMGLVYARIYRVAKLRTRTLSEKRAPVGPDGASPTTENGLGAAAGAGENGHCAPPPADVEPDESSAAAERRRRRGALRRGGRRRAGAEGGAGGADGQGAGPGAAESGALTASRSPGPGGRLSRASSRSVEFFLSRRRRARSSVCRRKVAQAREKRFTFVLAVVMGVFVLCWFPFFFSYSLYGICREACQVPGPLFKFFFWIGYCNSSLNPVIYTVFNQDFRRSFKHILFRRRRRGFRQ
Assay [7] is described as follows: blockers of RIG-like receptor reporter activation – cell-based, Sendai virus stimulus, luciferase, 10K MLSCN set, TLR/RLR signaling modifier project, primary screen (AID 602276;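 active = inhibition at or above 50% at 10 µM; inactive = inhibition below 50%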;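 note: firefly luciferase from ISG56 promoter only with Renilla not read in this screen; 0% = Sendai virus plus DMSO and 100% = medium plus DMSO without virus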). Particulars: HEK293 RL24 IRF3 luciferase reporter, at 10 µM, stronger effect = higher value.
Assay [8] can be described thus: TLR3 IRF3 reporter activation blockers – cell-based, poly I:C stimulus, luciferase, 10K MLSCN set, primary screen (AID 602277;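 active = inhibition of the reporter signal at or above 50%; inactive = inhibition below 50%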). Conditions: HEK293-TLR3 RL24 IRF3 luciferase reporter, at 10 µM, stronger effect = higher value.

Activity calls are given as the source filed them.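 Rule for the calls, unless noted: active = fluorescence slope after compound addition differing from the mean of all screened samples at 99.7% confidence, in either direction; inactive = the rest.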

Voltage-gated potassium channel subunit beta-2 (Rattus norvegicus), sequence (P62483 whole entry, looked up): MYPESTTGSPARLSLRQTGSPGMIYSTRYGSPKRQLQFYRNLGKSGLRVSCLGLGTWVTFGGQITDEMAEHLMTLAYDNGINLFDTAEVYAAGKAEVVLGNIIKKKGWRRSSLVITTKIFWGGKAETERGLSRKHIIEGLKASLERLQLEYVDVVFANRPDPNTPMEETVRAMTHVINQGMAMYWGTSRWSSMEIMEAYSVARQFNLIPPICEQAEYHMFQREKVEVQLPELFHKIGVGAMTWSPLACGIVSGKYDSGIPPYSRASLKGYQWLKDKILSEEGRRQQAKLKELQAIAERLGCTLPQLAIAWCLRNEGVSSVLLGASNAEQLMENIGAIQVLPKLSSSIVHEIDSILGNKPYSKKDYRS

Usually inhibition stands for the relative decrease from the control value, in per cent. Take `O=C1OCc2cc(NC(=O)C3CCCO3)ccc21` (centres undefined): the cell count in assay [1] turned out to be 790. Besides, the inhibition in assay [1] is -8.1% (inactive); in assay [3] it was -31.8% (inactive); in assay [7] it was 3.9% (inactive); in assay [8], 13.5% (inactive). Moreover, the inhibition of aggregation in assay [2] is 13.1% (inactive). The nuclei count in assay [2] and in assay [3] was 111% each time. In addition, in assay [4], the fluorescence slope was -0.379 (inactive). Further, the NADPH fluorescence slope in assay [5] is 5.7e-07 (inactive). In addition, in assay [6], the slope is 0.00421 (inactive).
On to `Cc1ccc(S(=O)(=O)N2CCN(CCO)CC2)cc1-c1nnc2c3ccccc3c(C)nn12`, for which, in assay [1], the cell count was determined as 357. Also, the inhibition in assay [1] is -0.4% (inactive); in assay [3], 8.6% (inactive); in assay [7], 3.73% (inactive); in assay [8] it was 9.83% (inactive). The inhibition of aggregation in assay [2] is -26.9% (inactive). Further, the nuclei count in assay [2] amounted to 102%; in assay [3] it was 81%. For the same compound, in assay [4], the fluorescence slope was -0.609 (inactive). For the same compound, the NADPH fluorescence slope in assay [5] is -1.7e-05 (inactive). The slope in assay [6] is 0.00417 (inactive).
`CCOc1ccccc1C(=O)Nc1cc(=O)n(C)c(=O)n1C`: the cell count in assay [1] turned out to be 651. For the same compound, the inhibition in assay [1] is -0.8% (inactive); in assay [3], 31% (inactive); in assay [7] it was 14.8% (inactive); in assay [8] it was 39.7% (inactive). Besides, the inhibition of aggregation in assay [2] is 6.8% (inactive). Besides, the nuclei count in assay [2] stood at 95.8%; in assay [3], 98.4%. In addition, in assay [4], the fluorescence slope was -0.416 (inactive). Moreover, the NADPH fluorescence slope in assay [5] was -4.9e-05 (inactive). In addition, the slope in assay [6] is 0.00585 (inactive).
Consider `CCCc1cc(C(=O)Nc2ccc(C(C)=O)cc2)no1`, for which the cell count in assay [1] came out at 566. Moreover, the inhibition was -4.4% (inactive) in assay [1], -58.4% (inactive) in assay [3], 15.4% (inactive) in assay [7] and -5.79% (inactive) in assay [8]. Besides, the inhibition of aggregation in assay [2] was 1.1% (inactive). In addition, the nuclei count in assay [2] came to 128%; in assay [3], 110%. Moreover, the fluorescence slope in assay [4] was -0.559 (inactive). In addition, the NADPH fluorescence slope in assay [5] is 1.4e-06 (inactive). For the same compound, the slope in assay [6] was 0.00619 (inactive).
With `CN1CCN(Cc2nc3c(c(=O)[nH]c(=O)n3C)n2CCc2ccccc2)CC1`, the cell count in assay [1] was 632. The inhibition in assay [1] was 7.4% (inactive); in assay [3] it was -34.7% (inactive); in assay [7], 3.33% (inactive); in assay [8], 39.3% (inactive). The inhibition of aggregation in assay [2] was 6.7% (inactive). Besides, the nuclei count is 99.2% in assay [2] and 119% in assay [3]. For the same compound, the fluorescence slope in assay [4] was -0.436 (inactive). Further, the NADPH fluorescence slope in assay [5] is -1.6e-05 (inactive). Moreover, the slope in assay [6] was 0.00646 (inactive).
As to `C=CCn1c(-c2ccc(OC)cc2)nc2ccccc21`, the cell count in assay [1] came to 386. In addition, the inhibition in assay [1] is -3.5% (inactive); in assay [3], -24.9% (inactive); in assay [7], -24.1% (inactive); in assay [8] it was -54.6% (inactive). Moreover, the inhibition of aggregation in assay [2] was 1% (inactive). Further, the nuclei count came out at 96.1% in assay [2] and 86.4% in assay [3]. The fluorescence slope in assay [4] was -0.488 (inactive). Further, the NADPH fluorescence slope in assay [5] was -4.7e-05 (inactive). Also, the slope in assay [6] was 0.0046 (inactive).
For `Cc1ccccc1NC(=O)CN1CCC(NC(=O)Nc2ccccc2)CC1`, the cell count in assay [1] worked out at 516. Besides, the inhibition in assay [1] was -1.9% (inactive); in assay [3], -121% (inactive); in assay [7], 9.37% (inactive); in assay [8] it was 9.34% (inactive). In addition, the inhibition of aggregation in assay [2] was 25.9% (inactive). In addition, the nuclei count in assay [2] was determined as 68%; in assay [3], 93%. Besides, the fluorescence slope in assay [4] was -0.292 (inactive). The NADPH fluorescence slope in assay [5] is -4.8e-05 (inactive). Moreover, the slope in assay [6] was 0.00566 (inactive).
As to `CCCCN(C)CCCNC(=O)CC1Oc2ccccc2NC1=O` (centres undefined), the cell count in assay [1] was found to be 585. For the same compound, the inhibition in assay [1] is -2.7% (inactive); in assay [3], -11.7% (inactive); in assay [7], 13.8% (inactive); in assay [8], 36.6% (inactive). Moreover, the inhibition of aggregation in assay [2] is 18.9% (inactive). In addition, the nuclei count in assay [2] was 104%; in assay [3], 131%. Besides, the fluorescence slope in assay [4] is -0.493 (inactive). Besides, the NADPH fluorescence slope in assay [5] is 1.6e-05 (inactive). For the same compound, the slope in assay [6] was 0.00638 (inactive).
`O=C(COC(=O)c1cc(-c2ccco2)nc2ccccc12)NCc1ccc2c(c1)OCO2`: the cell count in assay [1] was 349. Also, the inhibition is -18.2% (inactive) in assay [1], 3.4% (inactive) in assay [3], 2.9% (inactive) in assay [7] and 11.8% (inactive) in assay [8]. Moreover, the inhibition of aggregation in assay [2] was -7.7% (inactive). Moreover, the results for the nuclei count in assay [2] and in assay [3] were 54% and 108%, respectively. The fluorescence slope in assay [4] is -0.407 (inactive). Besides, in assay [5], the NADPH fluorescence slope is -1.1e-05 (inactive). For the same compound, the slope in assay [6] was 0.00558 (inactive).
On to `COc1ccccc1N1CCN(C(=O)C(Cc2ccccc2)NC(=O)C2CCCCC2)CC1` (centres undefined), for which, in assay [1], the cell count worked out at 370. Moreover, the inhibition was -0.9% (inactive) in assay [1], -114% (inactive) in assay [3], 0.074% (inactive) in assay [7] and 17.7% (inactive) in assay [8]. Moreover, in assay [2], the inhibition of aggregation was 11.3% (inactive). In addition, the nuclei count in assay [2] was 65.4%; in assay [3], 96.1%. Besides, the fluorescence slope in assay [4] was -0.428 (inactive). The NADPH fluorescence slope in assay [5] is -0.000112 (inactive). The slope in assay [6] was 0.00516 (inactive).
For the compound `CC(C)CCNC(=O)Cn1c(NCCC(C)C)nc2c1c(=O)n(C)c(=O)n2C`, the cell count in assay [1] stood at 544. Besides, the inhibition in assay [1] was -8.3% (inactive); in assay [3], -11.6% (inactive); in assay [7] it was 3.06% (inactive); in assay [8], 33.2% (inactive). The inhibition of aggregation in assay [2] was 28.1% (inactive). For the same compound, the nuclei count is 80.1% in assay [2] and 102% in assay [3]. Moreover, the fluorescence slope in assay [4] was -0.623 (inactive). Moreover, the NADPH fluorescence slope in assay [5] is 8.9e-06 (inactive). Besides, the slope in assay [6] was 0.0069 (inactive).
Regarding `COc1ccc(OC)c(S(=O)(=O)N2CCC(C(=O)NCc3ccccc3OC)CC2)c1`, the cell count in assay [1] was determined as 782. For the same compound, the inhibition in assay [1] is -2.1% (inactive); in assay [3] it was -74.6% (inactive); in assay [7] it was 4.82% (inactive); in assay [8], 13.9% (inactive). Moreover, the inhibition of aggregation in assay [2] was -13.8% (inactive). Besides, the nuclei count was determined as 107% in assay [2] and 133% in assay [3]. For the same compound, the fluorescence slope in assay [4] was -0.517 (inactive). Besides, the NADPH fluorescence slope in assay [5] is -1.4e-05 (inactive). In addition, the slope in assay [6] was 0.00487 (inactive).
In the case of `CCC1CCCCN1CCNS(=O)(=O)c1ccc2c(c1)oc(=O)n2C` (centres undefined), in assay [1], the cell count came to 809. Moreover, the inhibition was 1.8% (inactive) in assay [1], -92.7% (inactive) in assay [3], 14.3% (inactive) in assay [7] and 39.8% (inactive) in assay [8]. Further, the inhibition of aggregation in assay [2] was 19.9% (inactive). Further, the nuclei count in assay [2] stood at 97.2%; in assay [3], 116%. Further, in assay [4], the fluorescence slope is -0.581 (inactive). Also, in assay [5], the NADPH fluorescence slope was -4.9e-05 (inactive). The slope in assay [6] is 0.00605 (inactive).
Take `CCN1CCN(CCCNC(=O)C2c3ccccc3C(=O)N(C)C2c2ccc(OC)cc2)CC1` (centres undefined): in assay [1], the cell count was 567. Moreover, the inhibition in assay [1] is 15.4% (inactive); in assay [3], 31.9% (inactive); in assay [7], 2.59% (inactive); in assay [8], 14% (inactive). In addition, the inhibition of aggregation in assay [2] was -1.2% (inactive). In addition, the nuclei count in assay [2] was 82.8%; in assay [3] it was 93.8%. Besides, the fluorescence slope in assay [4] is -0.504 (inactive). Moreover, in assay [5], the NADPH fluorescence slope is -1.6e-06 (inactive). In assay [6], the slope was 0.00453 (inactive).
